About 83,000 compounds went through this panel and 20% of them were active in at least one assay; those are over-represented in the sample as a whole.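 The test compound was applied at a single concentration to cells in 96-well plates for 48 hours, and percent growth was recorded.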 Unmarked numbers belong to inactive results. The source made the active and inactive calls. The calls were made as follows: active = growth percent below 10; inactive = the rest.
system: HL-60(TB) leukemia; experiment: NCI-60 one-dose screen, 48 h (100 = growth as untreated, 0 = no growth, -100 = all killed); conditions: 10 µM unless noted

SMILES | growth
Nc1nc(N)c2nc(-c3cccc(O)c3)c(-c3cccc(O)c3)nc2n1 | 120%
COc1ccc(-c2n[nH]nc2-c2cc3ccccc3s2)cc1O | 2.49% (active)
COc1cc2c(cc1OC)C(=O)/C(=C/c1cc(C)c(O)c(C)c1)S2 | -3.56% (active)
O=C(c1ccccc1)c1c(/C=C/c2ccccc2)nc2ccccc2c1/C=C/c1ccc(Br)cc1 | 112%
CCOC(=O)/C=C(/C)Sc1cc(O)c2ccccc2c1O | 20.5%
CCN(CC)c1ccc(C(=O)c2ccc(N(CC)CC)cc2)cc1 | 9.59% (active)
O=C1Nc2cc(-c3cccc([N+](=O)[O-])c3)ccc2/C1=C/c1ccc[nH]1 | 101%
CCCNNC(=O)c1ccc(CNC(=O)/C=C/c2ccccc2)cc1 | 33.4% [2.5 µM]
COc1ccc(C2Nc3nc(SC)nc(N)c3N=C3c4ccccc4CCC32)cc1 (stereo not given) | 71.1%
C/C(=N\Nc1cc(C)c2cc(C)ccc2n1)c1ccccn1 | -54.9% (active)
COc1ccc(C(=S)N2CCN(c3ccccc3Cl)CC2)cc1OC | 118%
COc1ccc(C2=Nn3c(nnc3-n3nc(C)cc3C)SC2)cc1 | -29% (active)
COc1ccc2nccc(Cl)c2c1 | 103%
COC(=O)c1ccc2c(C(=Nc3ccc(N(C)C(=O)CN4CCN(C)CC4)cc3)c3ccccc3)c(O)[nH]c2c1 | 70.8%
N#C/C(=C\c1ccc(-c2ccc(F)cc2)o1)c1nc(-c2ccco2)cs1 | 98%
Brc1c[n+](Cc2ccc3ccccc3c2)cn1Cc1ccc2ccccc2c1 | -47.5% (active)
N#Cc1c(NC(=O)c2ccccc2I)sc2c1CCCC2 | 12.6%
c1ccc2c[n+](Cc3ccc4ccccc4n3)ccc2c1 | 74.3%
COc1ccc(-c2ccc(-c3ccc(-c4ccc(C(=N)N)cc4)s3)s2)cc1OC | 99.1%
COc1ccc(CC(C)=C(c2ccc(OCCN3CCCCCC3)cc2)c2ccc(OCCN3CCCCCC3)cc2)cc1 | -59.8% (active)
CN(C)C/C=C/C(=O)Nc1cc2c(Nc3ccc(F)c(Cl)c3F)ncnc2cc1OCCOC(F)F | 13.2%
Cc1ccc(Cl)cc1NC(=O)c1sc2nc3c(cc2c1N)C(=O)CCC3 | 82.2%
CC(=O)C1=C(C)NC(SCc2nnc(-c3ccc(C)cc3)o2)=NC1c1ccc(F)cc1 (stereo not given) | 80.8%
c1ccc(-c2nc([P+](c3ccccc3)(c3ccccc3)c3ccccc3)c(N3CCOCC3)o2)cc1 | -12% (active)
O=C(c1ccccc1)C(Sc1ccccc1)c1ccccc1 (stereo not given) | 84.1%

Reference: PubChem BioAssay (NCI)
